# Screening results as filed in PubChem BioAssay.
# SENP8 block-1: human SENP8 protease inhibitors, primary screen, biochemical, fluorescence, Nedd8 protein substrate, uHTS; inhibition, % at 20 µM; 360,000 compounds, 0.64% hits; recombinant SENP8; in the data active means inhibition mostly above about 40%, no sharp cut-off; inactive means mostly below about 27%
# SENP6 block: SENP6 protease inhibitors, primary screen, biochemical, luminescence, uHTS; Recombinant SENP6 catalytic domain, aminoluciferin luminescence; 330,000 compounds, 1.8% hits; AID 2599, 2010; Sentrin-specific protease 6 (Homo sapiens), Q9GZR1; inhibition, % at 10 µM;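 active means inhibition above about 50% at the single tested dose, limit read from the data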;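 further: plate controls were DMSO wells with enzyme for no effect and DMSO wells lacking enzyme for full effect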
# Target sequence (Q9GZR1 628-1112 limits assumed): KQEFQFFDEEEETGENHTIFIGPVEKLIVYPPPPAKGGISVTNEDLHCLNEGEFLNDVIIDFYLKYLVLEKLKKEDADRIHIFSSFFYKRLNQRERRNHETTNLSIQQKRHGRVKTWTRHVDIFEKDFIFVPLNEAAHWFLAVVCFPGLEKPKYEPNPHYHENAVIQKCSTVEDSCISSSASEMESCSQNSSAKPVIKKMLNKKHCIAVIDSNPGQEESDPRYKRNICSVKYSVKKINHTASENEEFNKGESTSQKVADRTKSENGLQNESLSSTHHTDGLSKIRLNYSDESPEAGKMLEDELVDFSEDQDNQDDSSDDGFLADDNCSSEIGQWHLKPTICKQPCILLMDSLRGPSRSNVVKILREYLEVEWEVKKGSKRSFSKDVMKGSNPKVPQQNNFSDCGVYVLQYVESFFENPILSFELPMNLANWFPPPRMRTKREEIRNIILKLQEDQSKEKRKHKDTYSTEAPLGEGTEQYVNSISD
# SENP8 block-2: SENP8 protease inhibitors, primary screen, biochemical, luminescence | Sentrin-specific protease 8 (Homo sapiens), Q96LD8 | purified SENP8, Z-RLRGG-aminoluciferin cleavage | inhibition, % at 10 µM | 330,000 compounds, 1.2% hits; in the data active means inhibition above about 50%
# TRAIL sens C8: viability loss with TRAIL in NB7+C8 cells, primary screen, TRAIL sensitizer project, cell-based, ATPlite luminescence; inhibition (viability loss, TRAIL sensitization), % at 10 µM; 360,000 compounds, 1% hits; AID 624354, 2012;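 active means compounds causing at least 50% loss of cell viability in the single-dose screen, relative to plate controls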
# SENP7 block: SENP7 protease inhibitors, primary screen, biochemical, luminescence, uHTS; recombinant SENP7, Z-RLRGG-aminoluciferin luminescence, 40 min; AID 434973, 2010; inhibition, % at 5 µM; Sentrin-specific protease 7 (Homo sapiens), Q9BQF6; 330,000 compounds, 1.5% hits;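 active means inhibition above about 50% at the single test dose, limit read from the data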;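 further: plate controls were DMSO with enzyme for no effect and no enzyme buffer wells for full effect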
# PPC-1+TRAIL kill: compounds killing PPC-1 cancer cells with TRAIL present, primary screen, TRAIL potentiator project, ATPLite luminescence, uHTS | PPC-1 cells + TRAIL, ATPLite viability luminescence | 220,000 compounds, 0.41% hits | cell killing (% activity), % at 4 µM or 5 µM;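 active means cell killing above 50% in the first pass at 4 µM, then a duplicate retest at 5 µM averaging 50% or more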;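 further: plate controls were cells with TRAIL plus DMSO for no effect and medium-only wells lacking cells for full effect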
# SENP8 confirm: SENP8 protease inhibitors, retest, confirmation, biochemical, luminescence, single concentration | shares compounds with SENP7 block | Recombinant SENP8, Z-RLRGG-aminoluciferin luminescence, 60 min | inhibition, % at 12.5 µM | 6,200 compounds, 40% hits;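 active means mean inhibition across replicates above about 50%, limit read from the data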
# SENP6 confirm: SENP6 protease inhibitors, confirmation, biochemical, luminescence, single concentration; recombinant SENP6, Z-RLRGG-aminoluciferin luminescence; 6,200 compounds, 58% hits; inhibition, % at 12.5 µM; shares compounds with SENP7 block
# SENP7 conf: SENP7 protease inhibitors, retest, confirmation, biochemical, luminescence, single concentration; inhibition, % at 12.5 µM; shares compounds with SENP7 block; AID 488917, 2010; recombinant SENP7, Z-RLRGG-aminoluciferin luminescence, 40 min; 6,200 compounds, 69% hits
# Casp3 select: caspase-3 protease inhibitors, confirmation, selectivity assay for SENP inhibitor project, biochemical, single concentration | shares compounds with SENP7 block | purified caspase-3, Z-DEVD-aminoluciferin luminescence, 60 min | inhibition, % at 12.5 µM | 6,200 compounds, 60% hits | AID 488918, 2010;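 active means mean inhibition above about 50%, limit read from the data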;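 further: plate controls were enzyme with DMSO for no effect and wells without caspase-3 for full effect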
# Luc interf: luminescence interference (SENP counter-screen); shares compounds with SENP7 block; Pre-incubated SENP8/Z-RLRGG-aminoluciferin, luciferase luminescence interference; inhibition, % at 12.5 µM; 6,200 compounds, 39% hits; AID 488919;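 active means mean inhibition above about 50% when retested at one dose, limit read from the data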;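 further: plate controls were DMSO wells with completed reaction for no effect and substrate without enzyme for full effect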
# Numbers without * were called inactive; i = inactive; . = no result shown. A selection: hits, their analogues and other compounds. The true share with any hit is near 3%.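 How the source made its calls, unless noted: active means mean inhibition above about 50% in the one-dose retest (limit read from the data); inactive means the rest.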
SMILES,SENP8 block-1,SENP6 block,SENP8 block-2,TRAIL sens C8,SENP7 block,PPC-1+TRAIL kill,SENP8 confirm,SENP6 confirm,SENP7 conf,Casp3 select,Luc interf
N#Cc1ccc(CSc2ccccn2)c(Cl)c1,7.5,-30.5,-4.5,-8.2,1.0,.,.,.,.,.,.
O=C(Nc1ccc2c(c1)OCCO2)c1ccc(Br)cc1,-6.7,70.9*,58.8*,51.7*,61.5*,.,70.9*,69.6*,90.4*,67.8*,49.9
O=C(Nc1ccc(C(=O)N2CCCC2)cc1)c1cc(F)c(F)cc1Cl,15.8,.,.,-3.6,.,.,.,.,.,.,.
Cc1cccc(/C(N)=N/OC(=O)c2ccncc2)c1,16.8,89.0*,75.4*,18.2,92.4*,.,78.9*,84.2*,95.8*,91.9*,79.8*
Cc1cccc2sc(NC(=O)c3ccc(NS(=O)(=O)c4cccs4)cc3)nc12,-326.4,86.2*,69.8*,2.3,45.2,12.1,2.0,81.1*,6.1,30.6,26.4
Cc1cccc(C(=O)N2CCN(c3ccc([N+](=O)[O-])c(NCc4ccco4)c3)CC2)c1,34.8,-7.6,2.0,-1.3,0.5,3.3,.,.,.,.,.
COc1ccc(CC(=O)NNC(=O)CSc2nc(C)c(C)c(=O)[nH]2)cc1,13.4,-4.8,-2.2,-0.3,3.9,8.0,.,.,.,.,.
CC(=Nc1ccc(Br)cc1)c1sc2ccccc2c1O,-52.2,79.8*,61.3*,39.2,73.3*,24.0,-4.4,7.6,5.1,13.3,6.1
O=C(/C=C/c1cccc(F)c1)N1CCc2ccccc21,31.0,74.0*,72.1*,64.4*,94.5*,43.2,-24.5,-13.8,-3.3,-6.1,-6.7
O=C(CNC(=O)c1ccccc1Cl)N/N=C/c1ccc2c(c1)OCO2,3.5,-11.9,-5.9,-7.9,-12.4,.,.,.,.,.,.
CCCCCN(C(=O)CN1CCC(Cc2ccccc2)CC1)c1c(N)n(CCCC)c(=O)[nH]c1=O,-4.6,-25.2,-7.2,-6.0,-0.5,-1.2,.,.,.,.,.
O=C(CN1CCCCC1)Nc1ccc(Br)cc1[N+](=O)[O-],17.4,-5.9,2.2,-8.5,4.5,6.1,.,.,.,.,.
C=CC[C@H](CC(=O)N(CCO)Cc1ccccc1)C(=O)N[C@H](COC(=O)[C@@H](CC=C)CC(=O)OC(C)(C)C)c1ccccc1,23.6,14.4,1.7,4.3,7.7,.,.,.,.,.,.
COc1ccc2nc3cccc(OC)c3nc2c1,15.6,72.6*,28.3,3.1,29.7,-3.0,-5.9,-3.2,42.4,51.3*,-0.3
O=C(/C=C/c1ccccc1)Nc1scc(-c2ccccc2)c1C(=O)O,-3.3,.,.,30.7,.,22.5,.,.,.,.,.
O=c1c2c(nc3cc(-c4ccc(Cl)cc4)[nH]n13)CCS2,-397.0,88.0*,84.8*,50.8*,72.8*,41.0,-2.0,2.5,4.1,24.2,12.2
COc1cccc(N/C=C/C(=O)c2ccc(C)cc2)c1,-173.7,90.9*,94.8*,63.5*,96.2*,.,96.4*,97.5*,101.0*,94.3*,92.8*
C[C@@H]1C(=O)O[C@H]2[C@H](O)[C@@]34[C@H]5C[C@@H](C(C)(C)C)[C@]36[C@@H](OC(=O)[C@@H]6O)O[C@@]4(C(=O)O5)[C@@]12O,15.4,-11.8,1.3,4.5,-4.8,.,.,.,.,.,.
O=C(/C=C/c1cccc(Cl)c1)Nc1ccncc1,8.0,-2.2,-10.1,0.9,-4.4,9.6,.,.,.,.,.
O=C1NC(=Nc2ccccc2)S/C1=C/c1cccs1,9.9,16.8,59.5*,-3.5,32.2,16.0,26.6,45.8,19.7,38.9,23.3
CC(/C=C1\SC(=S)N(CC(=O)O)C1=O)=C\c1ccccc1,21.7,-27.5,-21.9,2.9,2.1,-0.5,.,.,.,.,.
